Out of some 5,500 compounds screened, about 2,000 (36%) were called active. Roughly 18% stayed inconclusive and do not appear here. Rule as the data show it: active = normalized growth mostly below about 0.91 (no sharp cut-off); inconclusive = no clear call, values can overlap the other calls; inactive = mostly above about 0.92. Some of the results follow.
Assay: chemical genetic growth profiling, strain panel (AID 1159580);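 also: tested at 20 µM; growth read once vehicle control cultures reached saturation at 30 °C; 1 = growth at the plate median or of vehicle wells; lower values mean less growth of the strain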
Details: growth OD
[1] = S. cerevisiae deletion strains, locus YBR229C, strain ROT2, active compounds read low
[2] = S. cerevisiae deletion strains, locus YDL101C, strain DUN1, active compounds read low
[3] = S. cerevisiae deletion strains, locus YDR150W, strain NUM1, active compounds read low
[4] = S. cerevisiae deletion strains, locus YEL061C, strain CIN8, active compounds read low
[5] = S. cerevisiae deletion strains, locus YGR078C, strain PAC10, active compounds read low
[6] = S. cerevisiae deletion strains, locus YHR030C, strain SLT2, active compounds read low
[7] = S. cerevisiae deletion strains, locus YHR087W, strain rtc3, active compounds read low
[8] = S. cerevisiae deletion strains, locus YJL187C, strain SWE1, active compounds read low
[9] = S. cerevisiae deletion strains, locus YJR043C, strain POL32, active compounds read low
[10] = S. cerevisiae deletion strains, locus YJR075W, strain HOC1, active compounds read low
[11] = S. cerevisiae deletion strains, locus YKL190W, strain CNB1, active compounds read low
[12] = S. cerevisiae deletion strains, locus YLR039C, strain RIC1, active compounds read low
[13] = S. cerevisiae deletion strains, locus YLR058C, strain SHM2 (second series), active compounds read low
[14] = S. cerevisiae deletion strains, locus YLR085C, strain ARP6, active compounds read low
[15] = S. cerevisiae deletion strains, locus YLR262C, strain YPT6, active compounds read low
[16] = S. cerevisiae deletion strains, locus YML094W, strain GIM5, active compounds read low
[17] = S. cerevisiae deletion strains, locus YMR219W, strain ESC1, active compounds read low
[18] = S. cerevisiae deletion strains, locus YMR263W, strain SAP30, active compounds read low
[19] = S. cerevisiae deletion strains, locus YNL153C, strain GIM3, active compounds read low
[20] = S. cerevisiae deletion strains, locus YNL298W, strain CLA4 (second series), active compounds read low
[21] = S. cerevisiae deletion strains, locus YNL322C, strain KRE1, active compounds read low
[22] = S. cerevisiae deletion strains, locus YNR030W, strain Alg12, active compounds read low
[23] = S. cerevisiae deletion strains, locus YPL055C, strain LGE1, active compounds read low
[24] = S. cerevisiae deletion strains, locus YPL241C, strain CIN2, active compounds read low
[25] = S. cerevisiae deletion strains, locus YPR135W, strain CTF4, active compounds read low
[26] = S. cerevisiae deletion strains, locus YAR019C, strain CDC15, active compounds read low
[27] = S. cerevisiae deletion strains, locus YBL105C, strain PKC1, active compounds read low
[28] = S. cerevisiae deletion strains, locus YBR135W, strain CKS1, active compounds read low
[29] = S. cerevisiae deletion strains, locus YBR136W, strain MEC1, active compounds read low
[30] = S. cerevisiae deletion strains, locus YBR160W, strain CDC28, active compounds read low
[31] = S. cerevisiae deletion strains, locus YDL017W, strain CDC7, active compounds read low
[32] = S. cerevisiae deletion strains, locus YDL028C, strain MPS1, active compounds read low
[33] = S. cerevisiae deletion strains, locus YDL108W, strain KIN28, active compounds read low
[34] = S. cerevisiae deletion strains, locus YDL132W, strain cdc53, active compounds read low
[35] = S. cerevisiae deletion strains, locus YDL214C, strain PRR2, active compounds read low
[36] = S. cerevisiae deletion strains, locus YDR052C, strain DBF4, active compounds read low
[37] = S. cerevisiae deletion strains, locus YDR054C, strain cdc34, active compounds read low
[38] = S. cerevisiae deletion strains, locus YDR226W, strain ADK1, active compounds read low
[39] = S. cerevisiae deletion strains, locus YDR477W, strain SNF1, active compounds read low
[40] = S. cerevisiae deletion strains, locus YER123W, strain YCK3, active compounds read low
[41] = S. cerevisiae deletion strains, locus YER133W, strain GLC7, active compounds read low
[42] = S. cerevisiae deletion strains, locus YFL009W, strain cdc4, active compounds read low
[43] = S. cerevisiae deletion strains, locus YFL029C, strain CAK1, active compounds read low
[44] = S. cerevisiae deletion strains, locus YFR003C, strain YPI1, active compounds read low
[45] = S. cerevisiae deletion strains, locus YFR019W, strain FAB1, active compounds read low
[46] = S. cerevisiae deletion strains, locus YFR028C, strain CDC14, active compounds read low
[47] = S. cerevisiae deletion strains, locus YGR040W, strain KSS1, active compounds read low
[48] = S. cerevisiae deletion strains, locus YGR052W, strain FMP48, active compounds read low
[49] = S. cerevisiae deletion strains, locus YGR092W, strain DBF2, active compounds read low
[50] = S. cerevisiae deletion strains, locus YHR079C, strain IRE1, active compounds read low
[51] = S. cerevisiae deletion strains, locus YHR082C, strain KSP1, active compounds read low
[52] = S. cerevisiae deletion strains, locus YHR205W, strain SCH9, active compounds read low
[53] = S. cerevisiae deletion strains, locus YIL147C, strain SLN1, active compounds read low
[54] = S. cerevisiae deletion strains, locus YJL095W, strain BCK1, active compounds read low
[55] = S. cerevisiae deletion strains, locus YJL128C, strain PBS2, active compounds read low
[56] = S. cerevisiae deletion strains, locus YJL157C, strain FAR1, active compounds read low
[57] = S. cerevisiae deletion strains, locus YJR016C, strain ILV3, active compounds read low
[58] = S. cerevisiae deletion strains, locus YJR066W, strain TOR1 (second series), active compounds read low
[59] = S. cerevisiae deletion strains, locus YJR066W, strain TOR1, active compounds read low
[60] = S. cerevisiae deletion strains, locus YKL048C, strain ELM1, active compounds read low
[61] = S. cerevisiae deletion strains, locus YKL067W, strain YNK1, active compounds read low
[62] = S. cerevisiae deletion strains, locus YKL101W, strain HSL1, active compounds read low
[63] = S. cerevisiae deletion strains, locus YKL193C, strain SDS22, active compounds read low
[64] = S. cerevisiae deletion strains, locus YKL203C, strain TOR2, active compounds read low
[65] = S. cerevisiae deletion strains, locus YLR113W, strain HOG1, active compounds read low
[66] = S. cerevisiae deletion strains, locus YLR133W, strain CKI1, active compounds read low
[67] = S. cerevisiae deletion strains, locus YLR403W, strain SFP1, active compounds read low
[68] = S. cerevisiae deletion strains, locus YML070W, strain DAK1, active compounds read low
[69] = S. cerevisiae deletion strains, locus YMR001C, strain CDC5, active compounds read low
[70] = S. cerevisiae deletion strains, locus YMR205C, strain PFK2 (second series), active compounds read low
[71] = S. cerevisiae deletion strains, locus YMR277W, strain FCP1, active compounds read low
[72] = S. cerevisiae deletion strains, locus YNL006W, strain LST8, active compounds read low
[73] = S. cerevisiae deletion strains, locus YNL020C, strain ARK1, active compounds read low
[74] = S. cerevisiae deletion strains, locus YNL161W, strain CBK1, active compounds read low
[75] = S. cerevisiae deletion strains, locus YNL183C, strain NPR1, active compounds read low
[76] = S. cerevisiae deletion strains, locus YNL207W, strain RIO2, active compounds read low
[77] = S. cerevisiae deletion strains, locus YNL222W, strain SSU72, active compounds read low
[78] = S. cerevisiae deletion strains, locus YNL307C, strain MCK1 (second series), active compounds read low
[79] = S. cerevisiae deletion strains, locus YOL078W, strain AVO1, active compounds read low
[80] = S. cerevisiae deletion strains, locus YOL136C, strain PFK27, active compounds read low
[81] = S. cerevisiae deletion strains, locus YOR061W, strain CKA2, active compounds read low
[82] = S. cerevisiae deletion strains, locus YOR119C, strain RIO1, active compounds read low
[83] = S. cerevisiae deletion strains, locus YOR231W, strain MKK1, active compounds read low
[84] = S. cerevisiae deletion strains, locus YOR329C, strain SCD5, active compounds read low
[85] = S. cerevisiae deletion strains, locus YPL031C, strain PHO85, active compounds read low
[86] = S. cerevisiae deletion strains, locus YPL153C, strain RAD53, active compounds read low
[87] = S. cerevisiae deletion strains, locus YPL204W, strain HRR25, active compounds read low
[88] = S. cerevisiae deletion strains, locus YPL209C, strain IPL1, active compounds read low
[89] = S. cerevisiae deletion strains, locus YPL256C, strain CLN2, active compounds read low
[90] = S. cerevisiae deletion strains, locus YPR025C, strain CCL1, active compounds read low
[91] = S. cerevisiae deletion strains, locus YPR106W, strain ISR1, active compounds read low
[92] = S. cerevisiae deletion strains, locus YPR111W, strain DBF20, active compounds read low
[93] = S. cerevisiae deletion strains, strain NNK1, active compounds read low
[94] = S. cerevisiae deletion strains, strain TSCII, active compounds read low

Measured: normalized growth

CCOC(=O)c1c[nH]c2c(F)cccc2c1=O
inactive: [1] 1 | S. cerevisiae deletion strains, locus YCL061C, strain MRC1, active compounds read low 0.985 | [2] 0.963 | [3] 0.963 | [4] 1.04 | [5] 0.982 | [6] 1.03 | [7] 1.02 | [8] 1.01 | [9] 0.988 | [10] 0.973 | [11] 0.993 | [12] 1.06 | [13] 1.01 | [14] 1.03 | [15] 1.04 | [16] 1.02 | [17] 0.997 | [18] 1.01 | [19] 0.973 | [20] 0.981 | [21] 0.996 | [22] 0.978 | [23] 1.02 | [24] 0.962 | [25] 0.985 | S. cerevisiae strains, strain wild type, active compounds read low 0.989

CCOC(=O)c1cnc(SCC(=O)c2ccc(Cl)cc2Cl)[nH]1
inactive: S. cerevisiae deletion strains, locus YAL013W, strain DEP1, active compounds read low 1 | [1] 1 | [2] 1 | [3] 1.02 | [4] 1.03 | [5] 1.02 | [6] 0.936 | [7] 1.01 | [8] 1.03 | [9] 0.999 | [10] 1 | [11] 0.993 | [12] 0.934 | [13] 1.01 | [14] 1.06 | [15] 0.914 | [16] 1.01 | [17] 1.01 | [18] 0.938 | [19] 1 | [20] 1.04 | [21] 1.01 | [22] 0.988 | [23] 1.08 | [24] 1.01 | [25] 0.851

CCOC(=O)c1cnc(-c2ccccn2)[nH]c1=O
active: [40] 0.453 | [6] 0.734 | [50] 0.426 | [54] 0.432 | [65] 0.487 | [83] 0.413 | [89] 0.464
inactive: [26] 0.933 | [27] 0.955 | [28] 0.932 | [29] 0.94 | [30] 0.934 | [31] 0.957 | [32] 0.94 | [2] 0.955 | [33] 0.943 | [34] 0.948 | [35] 0.825 | [36] 0.952 | [37] 0.899 | [38] 0.935 | [39] 0.85 | [41] 0.856 | [42] 0.907 | [43] 0.932 | [44] 0.947 | [45] 0.819 | [46] 0.937 | [47] 0.866 | [48] 0.69 | [49] 0.638 | [51] 0.839 | [52] 0.965 | [53] 0.935 | [55] 1.01 | [56] 0.743 | [57] 0.934 | [58] 0.741 | [59] 0.652 | [60] 0.927 | [61] 0.818 | [62] 0.871 | [63] 0.917 | [64] 0.901 | [66] 0.834 | [67] 0.785 | [68] 0.744 | [69] 0.934 | [70] 0.848 | [71] 0.922 | [72] 0.966 | [73] 0.833 | [74] 0.933 | [75] 0.603 | [76] 0.926 | [77] 0.921 | [78] 0.759 | [79] 0.92 | [80] 0.752 | [81] 0.835 | [82] 0.863 | [84] 0.948 | [85] 0.82 | [86] 0.759 | [87] 0.773 | [88] 0.946 | [90] 0.953 | [91] 0.944 | [92] 0.939 | [93] 0.932 | [94] 0.916

CC(C)Sc1c(Cl)cccc1NC(=O)Nc1cccc(C(F)(F)F)c1
inactive: [26] 0.981 | [27] 0.977 | [28] 0.972 | [29] 0.978 | [30] 0.981 | [31] 0.984 | [32] 0.979 | [2] 0.98 | [33] 0.972 | [34] 0.975 | [35] 0.927 | [36] 0.979 | [37] 0.97 | [38] 0.965 | [39] 0.916 | [40] 0.888 | [41] 0.945 | [42] 0.99 | [43] 0.976 | [44] 0.974 | [45] 0.918 | [46] 0.974 | [47] 0.908 | [48] 1.04 | [49] 0.94 | [50] 0.953 | [51] 0.96 | [52] 0.891 | [53] 0.979 | [54] 0.887 | [55] 0.956 | [56] 0.946 | [57] 0.984 | [58] 0.943 | [59] 0.912 | [60] 0.946 | [61] 0.914 | [62] 0.937 | [63] 0.975 | [64] 0.947 | [65] 0.908 | [66] 0.922 | [67] 0.953 | [68] 0.929 | [69] 0.977 | [70] 0.936 | [71] 0.973 | [72] 0.98 | [73] 0.926 | [74] 0.983 | [75] 0.918 | [76] 0.982 | [77] 0.97 | [78] 0.876 | [79] 0.966 | [80] 0.93 | [81] 0.957 | [82] 0.995 | [83] 0.946 | [84] 0.98 | [85] 0.905 | [86] 0.911 | [87] 0.896 | [88] 0.976 | [89] 0.861 | [90] 0.979 | [91] 0.976 | [92] 0.974 | [93] 0.97 | [94] 0.992
active: [6] 0.773

— PubChem BioAssay AID1159580 (chemical genetic matrix, 2015)
